14 compounds from PubChem BioAssay can be followed below.

The source made the active and inactive calls.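 How the source made its calls, unless noted: active means inhibition at or above 50% at 10 µM; inactive means inhibition below 50%.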

A short description of experiment [1]: inhibitors of TNFa-induced NFkB p65 translocation, primary screen, imaging, HUVEC, MLSMR starter and 10KST1 sets (AID 438;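 active means inhibition above 20% together with a positive visual image hit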;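 further: compound added about 3h40 before a 20 min TNFalpha stimulation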;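 on inhibition: signal is the nuclear over cytoplasmic p65 intensity ratio per well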). The conditions noted are these: HUVEC TNFa-induced p65 nuclear translocation; cell count: measured here: nuclei count (cytotoxicity indicator), at 2.08 µM; inhibition: at 2 µM, stronger effect = higher value, 0% TNFa-plus-vehicle, 100% no-TNFa wells.

A short description of experiment [2]: reduction of polyQ htt aggregates in cells – imaging, exon1htt(103Q)mCFP cells, high-content imaging, primary screen (AID 483;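 active means visual image review flags a hit and inhibition of aggregation exceeds 20%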;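 further: compound exposure lasted 3 days before fixation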;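 on nuclei count: percent of the per-plate median nuclei count of sample wells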). The conditions noted are these: exon1htt(103Q)mCFP cell line, aggregate imaging, at 2 µM; inhibition of aggregation: stronger effect = higher value; nuclei count: measured here: cell count, toxicity.
The nature of experiment [3]: endothelial E-selectin expression blockers – imaging, HUVEC, immunofluorescence, MLSMR starter and 10KST1 sets, primary screen (AID 487;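 active means visually confirmed hit in the image check and inhibition above 20%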;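 on inhibition: signal is fraction of cell area covered by stained E-selectin grains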;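 on nuclei count: 100% = median nuclei count of all wells on the same plate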). Conditions: HUVEC TNFalpha-induced E-selectin immunofluorescence imaging, at 2 µM; inhibition: stronger effect = higher value; nuclei count: measured here: cell number, toxicity.
In experiment [4] the target is Voltage-gated potassium channel subunit beta-2 (Rattus norvegicus) (UniProt P62483). The experiment is described as follows: inhibitors of rat Kvbeta2 reductase activity – biochemical, NADPH fluorescence, primary screen (AID 622;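 active means fluorescence slope higher than the sample average by over 3 SD, cut at about -0.22 in these data, passing the limit was not always enough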;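 further: slope of raw intensity against log time taken from 70 to 1610 s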). Conditions: recombinant KvBeta, 4-cyanobenzaldehyde reduction, at 10 µM, stronger effect = higher value.
Experiment [5] shares this target. Briefly: enhancers of rat Kvbeta2 NADPH turnover – biochemical, NADPH fluorescence, primary screen (AID 623;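 active means NADPH fluorescence slope more negative than the mean of all samples by about 3 SD, 99.7% confidence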;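 further: fluorescence intensity change per second fitted from 20 to 320 s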). The conditions noted are these: Recombinant KvBeta, NADPH fluorescence decrease slope, 10 min; at 10 µM; stronger effect = lower value.
Experiment [6] addresses Alpha-2C adrenergic receptor (Homo sapiens) (UniProt P18825). The experiment is described as follows: compounds altering alpha2C-coupled GIRK flux – cell-based, HEK293 alpha2C/GIRK1/2, thallium flux, primary screen (AID 624;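 active means fluorescence slope after compound addition differing from the mean of all screened samples at 99.7% confidence, in either direction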;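 further: slope of fluorescence ratio to pre-addition baseline per second over 15 to 24 s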). Conditions: thallium flux BTC fluorescence, at 10 µM, actives lie on both sides.
Experiment [7] in a line: blockers of RIG-like receptor reporter activation – cell-based, Sendai virus stimulus, luciferase, 10K MLSCN set, TLR/RLR signaling modifier project, primary screen (AID 602276).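 Further: firefly luciferase from ISG56 promoter only with Renilla not read in this screen; 0% = Sendai virus plus DMSO and 100% = medium plus DMSO without virus.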 The conditions noted are these: HEK293 RL24 IRF3 luciferase reporter, at 10 µM, stronger effect = higher value.
Experiment [8] can be described thus: TLR3 IRF3 reporter activation blockers – cell-based, poly I:C stimulus, luciferase, 10K MLSCN set, primary screen (AID 602277;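 active means inhibition of the reporter signal at or above 50%; inactive means inhibition below 50%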). The conditions noted are these: HEK293-TLR3 RL24 IRF3 luciferase reporter, at 10 µM, stronger effect = higher value.

Chain of Alpha-2C adrenergic receptor (Homo sapiens) (P18825 whole entry, looked up): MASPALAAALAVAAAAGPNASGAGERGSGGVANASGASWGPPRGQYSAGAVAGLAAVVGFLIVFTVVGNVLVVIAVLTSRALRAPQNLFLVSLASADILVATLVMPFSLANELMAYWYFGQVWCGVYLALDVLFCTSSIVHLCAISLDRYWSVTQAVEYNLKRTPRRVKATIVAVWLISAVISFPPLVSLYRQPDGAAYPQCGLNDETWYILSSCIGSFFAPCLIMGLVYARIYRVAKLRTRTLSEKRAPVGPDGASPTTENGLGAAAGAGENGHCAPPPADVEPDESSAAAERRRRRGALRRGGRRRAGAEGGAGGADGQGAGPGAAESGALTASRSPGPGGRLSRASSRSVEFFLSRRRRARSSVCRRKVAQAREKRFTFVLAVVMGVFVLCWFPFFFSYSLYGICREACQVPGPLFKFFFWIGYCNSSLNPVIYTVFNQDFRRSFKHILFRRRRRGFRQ
Chain of Voltage-gated potassium channel subunit beta-2 (Rattus norvegicus) (P62483 whole entry, looked up): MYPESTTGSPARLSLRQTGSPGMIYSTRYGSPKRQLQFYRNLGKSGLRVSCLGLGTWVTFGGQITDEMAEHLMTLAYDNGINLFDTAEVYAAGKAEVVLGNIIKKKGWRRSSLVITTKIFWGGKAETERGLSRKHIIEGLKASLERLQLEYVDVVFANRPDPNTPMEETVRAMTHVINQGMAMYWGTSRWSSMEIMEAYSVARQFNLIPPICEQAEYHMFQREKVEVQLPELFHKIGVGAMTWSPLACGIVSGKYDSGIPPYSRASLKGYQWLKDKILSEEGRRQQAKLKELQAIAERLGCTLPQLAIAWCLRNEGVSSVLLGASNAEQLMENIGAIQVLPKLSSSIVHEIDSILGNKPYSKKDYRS

For `O=C(CSc1nnc2c3cc(F)ccc3nc(-c3ccccc3)n12)N1CCOCC1`, in experiment [1], the cell count is 597. The inhibition in experiment [1] is 4.9% (inactive); in experiment [3], -23.2% (inactive); in experiment [7], -0.506% (inactive); in experiment [8], -0.765% (inactive). For the same compound, the inhibition of aggregation in experiment [2] was -0.6% (inactive). Also, the nuclei count in experiment [2] worked out at 104%; in experiment [3], 96.3%. Besides, the fluorescence slope in experiment [4] is -0.37 (inactive). For the same compound, in experiment [5], the NADPH fluorescence slope was -7.1e-06 (inactive). Besides, in experiment [6], the slope is 0.00625 (inactive).
As to `Cc1cc(=O)n(C)c(=O)n1CCCNc1ccccc1`, in experiment [1], the cell count was found to be 489. For the same compound, the inhibition in experiment [1] is -13.1% (inactive); in experiment [3] it was -19.5% (inactive); in experiment [7] it was -2.79% (inactive); in experiment [8], 6.15% (inactive). In experiment [2], the inhibition of aggregation was -3% (inactive). In addition, the results for the nuclei count in experiment [2] and in experiment [3] were 126% and 113%, respectively. For the same compound, in experiment [4], the fluorescence slope is -0.333 (inactive). Moreover, the NADPH fluorescence slope in experiment [5] was -3.7e-05 (inactive). Further, in experiment [6], the slope is 0.00566 (inactive).
Consider `O=C(NC1CC1)C1CCC(=O)N1C1CCCC1` (centres undefined), for which the cell count in experiment [1] amounted to 435. For the same compound, the inhibition was -6.7% (inactive) in experiment [1], -184% (inactive) in experiment [3], 7.79% (inactive) in experiment [7] and 14.9% (inactive) in experiment [8]. In addition, in experiment [2], the inhibition of aggregation is -18.4% (inactive). For the same compound, the nuclei count in experiment [2] turned out to be 119%; in experiment [3], 246%. Besides, in experiment [4], the fluorescence slope was -0.47 (inactive). Moreover, in experiment [5], the NADPH fluorescence slope was 2.9e-05 (inactive). The slope in experiment [6] was 0.00569 (inactive).
On to `CCOC(=O)C1CCN(C(=O)CCCCn2c(=O)[nH]c3ccccc3c2=O)CC1`, for which, in experiment [1], the cell count was 517. Also, the inhibition in experiment [1] is -8.6% (inactive); in experiment [3], -54.8% (inactive); in experiment [7], 0.817% (inactive); in experiment [8] it was -29.5% (inactive). The inhibition of aggregation in experiment [2] is -27.5% (inactive). Further, the results for the nuclei count in experiment [2] and in experiment [3] were 100% and 126%, respectively. For the same compound, in experiment [4], the fluorescence slope is -0.563 (inactive). Further, in experiment [5], the NADPH fluorescence slope was 3.1e-05 (inactive). Further, in experiment [6], the slope is 0.00611 (inactive).
On to `CCc1nc2sc3ccccc3c(=O)c2c(=O)n1Cc1ccco1`, for which the cell count in experiment [1] is 577. Besides, the inhibition in experiment [1] is 14.3% (inactive); in experiment [3], 4.8% (inactive); in experiment [7], -14.6% (inactive); in experiment [8], -14.8% (inactive). The inhibition of aggregation in experiment [2] is -3.1% (inactive). Moreover, the nuclei count in experiment [2] was 87.2%; in experiment [3], 112%. Moreover, the fluorescence slope in experiment [4] is -0.568 (inactive). For the same compound, the NADPH fluorescence slope in experiment [5] was -3.8e-05 (inactive). The slope in experiment [6] is 0.00576 (inactive).
For `COC(=O)c1ccc(NC2(C#N)C(=O)Nc3ccccc32)cc1` (centres undefined), the cell count in experiment [1] worked out at 246. Also, the inhibition was 7.6% (inactive) in experiment [1], -208% (inactive) in experiment [3], 19% (inactive) in experiment [7] and 8.66% (inactive) in experiment [8]. Besides, the inhibition of aggregation in experiment [2] was 15% (inactive). Also, the nuclei count is 95.5% in experiment [2] and 116% in experiment [3]. Also, the fluorescence slope in experiment [4] was -0.408 (inactive). For the same compound, the NADPH fluorescence slope in experiment [5] was -1.9e-05 (inactive). For the same compound, the slope in experiment [6] is 0.00466 (inactive).
Take `CCOC(=O)c1cccc(NC(=O)CNS(=O)(=O)c2cccs2)c1`: the cell count in experiment [1] came to 445. For the same compound, the inhibition in experiment [1] was 6.8% (inactive); in experiment [3], -7.8% (inactive); in experiment [7], -11.6% (inactive); in experiment [8], -10.2% (inactive). Besides, the inhibition of aggregation in experiment [2] was -11.6% (inactive). Also, the nuclei count is 108% in experiment [2] and 134% in experiment [3]. The fluorescence slope in experiment [4] was -0.518 (inactive). The NADPH fluorescence slope in experiment [5] was -4.4e-05 (inactive). Besides, the slope in experiment [6] was 0.00596 (inactive).
Take `Cc1ccc(C(=O)NC(Cc2c[nH]c3ccccc23)C(=O)O)o1` (centres undefined): in experiment [1], the cell count was found to be 507. The inhibition in experiment [1] is 4.3% (inactive); in experiment [3], -25% (inactive); in experiment [7], -7.86% (inactive); in experiment [8], 22.8% (inactive). For the same compound, the inhibition of aggregation in experiment [2] was -3.1% (inactive). Further, the nuclei count in experiment [2] was found to be 110%; in experiment [3], 120%. In addition, the fluorescence slope in experiment [4] was -0.485 (inactive). Also, in experiment [5], the NADPH fluorescence slope was 5.1e-05 (inactive). Further, the slope in experiment [6] is 0.0112 (active).
For the compound `CCCCCCC1/C(=N/O)CCC1C(=O)OC` (centres undefined), the cell count in experiment [1] worked out at 656. Also, the inhibition was -7.7% (inactive) in experiment [1], -54.1% (inactive) in experiment [3], 0.917% (inactive) in experiment [7] and 10.1% (inactive) in experiment [8]. Further, the inhibition of aggregation in experiment [2] is 7.3% (inactive). The nuclei count is 91.2% in experiment [2] and 127% in experiment [3]. Besides, the fluorescence slope in experiment [4] is -0.614 (inactive). Further, in experiment [5], the NADPH fluorescence slope is -8.9e-06 (inactive). The slope in experiment [6] was 0.00642 (inactive).
With `OC1(c2cccc(C(F)(F)F)c2)CCN(c2ccc(-c3ccccc3)nn2)CC1`, in experiment [1], the cell count was determined as 853. Further, the inhibition in experiment [1] was 4.3% (inactive); in experiment [3], -25.2% (inactive); in experiment [7], -40.7% (inactive); in experiment [8], -99% (inactive). The inhibition of aggregation in experiment [2] is -13.4% (inactive). Besides, the nuclei count amounted to 96.8% in experiment [2] and 106% in experiment [3]. Moreover, the fluorescence slope in experiment [4] was -0.456 (inactive). Further, the NADPH fluorescence slope in experiment [5] was -4.5e-05 (inactive). For the same compound, the slope in experiment [6] is 0.00688 (inactive).
For `Cc1ccccc1NC(=O)Cc1nnc(SCC(=O)N2CCN(c3ccccc3)CC2)n1C`, the cell count in experiment [1] was determined as 483. Also, the inhibition was -5.3% (inactive) in experiment [1], 8.9% (inactive) in experiment [3], 11.9% (inactive) in experiment [7] and 29.5% (inactive) in experiment [8]. In addition, the inhibition of aggregation in experiment [2] was 2.3% (inactive). Besides, the nuclei count is 99.9% in experiment [2] and 131% in experiment [3]. Also, the fluorescence slope in experiment [4] is -0.402 (inactive). Also, the NADPH fluorescence slope in experiment [5] was -5.5e-05 (inactive). Besides, the slope in experiment [6] was 0.00281 (inactive).
In the case of `Cc1nnc(SCC(=O)Nc2sc3c(c2C#N)CCCC3)[nH]c1=O`, in experiment [1], the cell count amounted to 368. Further, the inhibition is 2.8% (inactive) in experiment [1], -31.8% (inactive) in experiment [3], 8.57% (inactive) in experiment [7] and 39.4% (inactive) in experiment [8]. In experiment [2], the inhibition of aggregation was -12.9% (inactive). In addition, the figures for the nuclei count in experiment [2] and in experiment [3] were 114% and 108%, respectively. For the same compound, the fluorescence slope in experiment [4] was -0.441 (inactive). For the same compound, the NADPH fluorescence slope in experiment [5] was 1.2e-05 (inactive). Further, the slope in experiment [6] was 0.00274 (inactive).
With `CCN(CC)Cc1csc(C(N)=O)c1`, the cell count in experiment [1] is 617. Moreover, the inhibition in experiment [1] was -1.2% (inactive); in experiment [3] it was -26% (inactive); in experiment [7] it was 5.97% (inactive); in experiment [8] it was 23.4% (inactive). The inhibition of aggregation in experiment [2] is 0.5% (inactive). The results for the nuclei count in experiment [2] and in experiment [3] were 102% and 83%, respectively. Also, in experiment [4], the fluorescence slope was -0.612 (inactive). The NADPH fluorescence slope in experiment [5] is -6.9e-06 (inactive). For the same compound, the slope in experiment [6] was 0.00652 (inactive).
Regarding `Cc1ccccc1Nc1cc2ccccc2c(=O)[nH]1`, the cell count in experiment [1] was found to be 481. Moreover, the inhibition in experiment [1] was -12.2% (inactive); in experiment [3], -35% (inactive); in experiment [7] it was -7.13% (inactive); in experiment [8] it was 20.8% (inactive). The inhibition of aggregation in experiment [2] was -19.5% (inactive). Moreover, the nuclei count in experiment [2] came out at 102%; in experiment [3], 98.8%. The fluorescence slope in experiment [4] is -0.17 (inactive). Besides, in experiment [5], the NADPH fluorescence slope was 1.6e-05 (inactive). In addition, in experiment [6], the slope is 0.00385 (inactive).
